The text below walks through data of PubChem BioAssay (Tox21).

Where “and” joins values, the source holds several entries; their conditions need not be identical. Identical values can stand only once. Records with an inconclusive call do not appear. More than one record can exist for a structure, and the calls need not agree. Calls of active or inactive are those of the source. Unless noted, calls follow the shape of the dose curve; as a rule, active = well fitted curve in the direction sought with a large enough effect in the repeat runs; inconclusive = weak or mixed curves; inactive = no such curve, though single readings can be large; an effect the other way counts as inactive or inconclusive.

Assay [1] can be described thus: qHTS assay for small molecule agonists of the p53 signaling pathway (AID 651631; calls by dose curve; also: nearly all actives have a fitted effect of over 15% in size). The gist of the method: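 Readout was fluorescence from the LiveBLAzer FRET substrate, applied for 2 h at room temperature after 16 h compound exposure at 37 °C. Cells were the p53RE-bla HCT-116 line, with beta-lactamase driven by p53 response elements.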
In general terms: qHTS replaces the single test concentration by a dilution series.

Assay [2] is described as follows: qHTS assay for small molecules that induce genotoxicity in human embryonic kidney cells expressing luciferase-tagged ATAD5 (AID 651632). Also: nearly all actives have a fitted effect of over 15% in size. The gist of the method: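 DMSO vehicle served as the control. HEK293T reporter cells, 16 hr at 37C, then 30 min Amplite at room temperature; ATAD5 induction is measured as luciferase activity.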
The nature of assay [3]: qHTS assay for small molecule agonists of the p53 signaling pathway - cell viability (AID 651633; calls by dose curve; also: series mostly up to about 83 µM; nearly all actives have a fitted effect of over 30% in size). The gist of the method:
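p53RE-bla cells, seeded at 4,000 per well and rested 5 h at 37 C/5% CO2, received compounds in DMSO for 16 h at 37 C. CellTiter-Glo was then added, and luminescence was read after 30 min at room temperature to gauge cytotoxicity.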

Assay [4] in a line: qHTS assay for small molecules that induce genotoxicity in human embryonic kidney cells expressing luciferase-tagged ATAD5 - cell viability (AID 651634; calls by dose curve; also: nearly all actives have a fitted effect of over 25% in size). The gist of the method:
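Here HEK293T cells with the ATAD5 luciferase reporter are incubated with test compounds for 15.5 hr, and cytotoxicity is then gauged by measuring protease activity in live cells using fluorescence.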

Assay [5] is described as follows: qHTS assay for small molecule disruptors of the mitochondrial membrane potential - cell viability (AID 720634; calls by dose curve; also: nearly all actives have a fitted effect of over 20% in size; also: potency is read from the fitted curve at half-maximal effect). A digest of the protocol: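 Viability of HepG2 cells is scored from ATP content by luminescence; cells are exposed to compound for 1 hr at 37 C and 5% CO2, then dosed with m-MPI dye before the CellTiter-Glo reagent.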
Assay [6] is described as follows: qHTS assay for small molecule disruptors of the mitochondrial membrane potential (AID 720635). Also: potency is read from the fitted curve at half-maximal effect. The gist of the method:
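HepG2 cells (2,000/well) attached overnight at 37C, then took compound for 1 hr at 37C, 5% CO2. Mito-MPS dye was added for 30 min; fluorescence was read at 490/535 nm (monomers) and 540/590 nm (aggregates).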

Assay [7] can be described thus: qHTS assay to test for compound auto fluorescence at 590 nm (red) in HepG2 cells (AID 720674). A digest of the protocol:
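Rose Bengal sodium served as the red fluorophore standard. HepG2 monolayers (overnight attachment, MEM with 10% FBS) were exposed to test compounds for 1 hr at 37 C and read at Ex 540/Em 590 nm.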

Assay [8] can be described thus: qHTS assay to test for compound auto fluorescence at 535 nm (green) in HepG2 cells (AID 720675).
Assay [9] can be described thus: qHTS assay to test for compound auto fluorescence at 460 nm (blue) in HEK293 cells (AID 720678). The gist of the method:
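HEK293 cells (2,000/well, medium with 10% dialyzed FBS) attached 4-5 hr, then exposed to compound overnight at 37C, 5% CO2. Blue fluorescence read at 405/460 nm, with triamterene as reference fluorophore.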

A short description of assay [10]: qHTS assay to test for compound auto fluorescence at 590 nm (red) in HEK293 cells (AID 720679). A digest of the protocol:
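HEK293 cells (2,000/well, 10% dialyzed FBS) attached 4-5 hr, then dosed with compound or DMSO and incubated overnight at 37C, 5% CO2. Red fluorescence read at 540/590 nm, Rose Bengal sodium as reference fluorophore.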

The nature of assay [11]: qHTS assay to test for compound auto fluorescence at 535 nm (green) in HEK293 cells (AID 720680).
Assay [12] can be described thus: qHTS assay to test for compound auto fluorescence at 460 nm (blue) in HEK293 cell free culture (AID 720681). The gist of the method:
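Test compounds were pinned into cell-free culture medium (DMEM with 10% FBS) and fluorescence was read directly at Ex/Em 405/460 nm. Signals were expressed as fluorescence equivalents of triamterene, with DMSO vehicle as control.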

The nature of assay [13]: qHTS assay to test for compound auto fluorescence at 535 nm (green) in HEK293 cell free culture (AID 720682). The gist of the method:
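Compounds were pin-transferred into cell-free DMEM with 10% FBS, and green fluorescence was read at excitation 485 nm and emission 535 nm. Intensities were expressed as fluorescein-equivalent values.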

Assay [14] in a line: qHTS assay to test for compound auto fluorescence at 590 nm (red) in HEK293 cell free culture (AID 720683). A digest of the protocol: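 Tox21 10K library compounds were pinned into cell-free DMEM with 10% FBS and fluorescence was read at excitation 540 nm. Activity is expressed as Rose Bengal sodium equivalency.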
Assay [15] in a line: qHTS assay to test for compound auto fluorescence at 590 nm (red) in HepG2 cell free culture (AID 720684). A digest of the protocol: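 Readout: intrinsic compound fluorescence at 590 nm emission after 540 nm excitation, scaled to Rose Bengal sodium. Matrix was cell-free MEM with 10% FBS; DMSO vehicle wells served as control.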
The nature of assay [16]: qHTS assay to test for compound auto fluorescence at 460 nm (blue) in HepG2 cell free culture (AID 720685). The gist of the method: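 Cell-free plates of MEM plus 10% FBS received 23 nL compound or DMSO vehicle; blue-channel (405/460 nm) intensity scored against triamterene as reference fluorophore.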
Assay [17] in a line: qHTS assay to test for compound auto fluorescence at 535 nm (green) in HepG2 cell free culture (AID 720686).
The nature of assay [18]: qHTS assay to test for compound auto fluorescence at 460 nm (blue) in HepG2 cells (AID 720687). A digest of the protocol:
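Cells (2,000/well in MEM with 10% FBS) attached overnight at 37 C, then were exposed to compound or DMSO for 1 hr at 37 C, 5% CO2. Fluorescence read at Ex/Em 405/460 nm, expressed as triamterene-equivalent signal.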

For assay [19], the target named is Glucocorticoid receptor (Homo sapiens) (UniProt P04150). Briefly: qHTS assay to identify small molecule agonists of the glucocorticoid receptor (GR) signaling pathway (AID 720691; active = well fitted activation curve with a large enough effect in the signal ratio in the repeat runs, not every such curve was filed as active; the % refers to the signal ratio). The gist of the method: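 Compounds in DMSO, alongside positive controls, were added to GR-bla HeLa reporter cells and incubated 18 h at 37 C; GRE-driven beta-lactamase was detected by fluorescence after 2 h with FRET substrate at room temperature.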

The target is the same in assay [20]. Briefly: qHTS assay to identify small molecule antagonists of the glucocorticoid receptor (GR) signaling pathway (AID 720692; active = well fitted inhibition curve with a large enough effect in the signal ratio in the repeat runs, not every such curve was filed as active; the % refers to the signal ratio). A digest of the protocol:
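In a 1536-well cell format, compounds were added 4 h after seeding GR-bla HeLa cells, together with dexamethasone at 5 nM final; reporter activity was measured by FRET-substrate fluorescence following 18 h at 37 C.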

Chain of Glucocorticoid receptor (Homo sapiens) (P04150 whole entry, looked up): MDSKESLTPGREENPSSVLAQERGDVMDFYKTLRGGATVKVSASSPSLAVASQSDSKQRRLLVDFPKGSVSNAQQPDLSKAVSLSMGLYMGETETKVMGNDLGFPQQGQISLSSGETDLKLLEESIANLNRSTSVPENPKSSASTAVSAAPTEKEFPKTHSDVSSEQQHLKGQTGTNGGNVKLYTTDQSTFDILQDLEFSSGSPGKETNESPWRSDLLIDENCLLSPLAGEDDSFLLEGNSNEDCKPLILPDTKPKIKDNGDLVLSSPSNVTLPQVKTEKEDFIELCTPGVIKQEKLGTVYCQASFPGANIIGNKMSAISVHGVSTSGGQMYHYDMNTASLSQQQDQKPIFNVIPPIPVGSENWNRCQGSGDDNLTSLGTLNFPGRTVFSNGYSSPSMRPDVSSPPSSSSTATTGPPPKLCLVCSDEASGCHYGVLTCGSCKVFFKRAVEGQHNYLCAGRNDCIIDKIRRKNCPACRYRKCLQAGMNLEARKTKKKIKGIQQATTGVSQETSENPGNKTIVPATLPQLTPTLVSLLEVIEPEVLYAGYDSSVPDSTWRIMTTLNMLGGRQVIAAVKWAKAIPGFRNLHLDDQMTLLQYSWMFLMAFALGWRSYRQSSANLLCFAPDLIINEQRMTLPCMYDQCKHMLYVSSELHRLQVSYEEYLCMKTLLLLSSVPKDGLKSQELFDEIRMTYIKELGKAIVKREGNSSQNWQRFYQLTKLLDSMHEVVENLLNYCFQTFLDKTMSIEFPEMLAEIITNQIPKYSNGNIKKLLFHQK

For the compound `C=CCN(CC=C)C(=O)C(Cl)Cl`, the Potency entry in assay [1], in assay [2], in [3], in assay [4], in [5] and in [6] was “inactive” in each case. Moreover, the Potency entry in assay [19] and in [20] was “inactive” throughout. The outcome in assay [7], in assay [8], in [9], in assay [10], in assay [11] and in assay [12] was inactive. Further, the compound was called inactive in assay [13], in assay [14], in assay [15], in [16], in assay [17] and in assay [18].

In the case of `CNC(=O)N(C)c1nnc(C(C)(C)C)s1`, the Potency result in assay [1], in assay [2], in [3], in assay [4] and in [5] was “inactive” throughout. Moreover, the outcome in assay [9], in assay [10], in [11], in [12], in assay [13] and in [14] was inactive. Moreover, the compound was called inactive in [15], in assay [16], in assay [17] and in assay [18].

As to `Nc1cccnc1`, the Potency entry in assay [1], in assay [2], in [3], in assay [4], in assay [5] and in [6] was “inactive” in each case. Further, the outcome in assay [7], in assay [8], in assay [9], in [10], in assay [13] and in assay [14] was inactive. The result in assay [16], in [17] and in assay [18] was inactive.

In the case of `CCC(C)(C)c1ccc(O)cc1`, the Potency result in assay [1], in assay [2], in assay [3], in [4], in [19] and in [20] was “inactive” throughout. Further, the Potency in [5] was 55 µM (active) and inactive; in assay [6], 26.6 µM (active) and 17.4 µM (active) and 15.4 µM (active). In addition, the compound was classed as inactive in assay [7], in assay [9], in assay [10], in assay [11], in assay [13] and in [14]. Also, the result in assay [16], in assay [17] and in assay [18] was inactive.

As to `Nc1ccc(Cl)c(Cl)c1`, the Potency entry in assay [1], in assay [2], in assay [3], in [4], in assay [5] and in [6] was “inactive” each time. For the same compound, the call in [7], in [8], in assay [9], in assay [10], in assay [11] and in [13] was inactive. Besides, the compound was classed as inactive in assay [14], in [15], in assay [16], in assay [17] and in assay [18].

For `Nc1ccc(-c2ccccc2)cc1`, the Potency result in assay [1], in assay [2], in assay [3] and in [4] was “inactive” in each case. In addition, the compound was called inactive in [8], in assay [9], in assay [10], in assay [11], in assay [12] and in assay [13]. Further, the result in assay [14], in assay [16], in assay [17] and in assay [18] was inactive.

With `CCN(CC)N=O`, the Potency result in assay [1], in assay [3], in assay [4], in assay [5] and in [6] was “inactive” each time. Also, the compound was classed as inactive in assay [7], in assay [9], in assay [10], in [11], in [12] and in [13]. Further, the outcome in [14], in [15], in [16], in [17] and in assay [18] was inactive.

For the compound `C=C(C)C(=O)OCC1CO1` (stereo not given), the Potency result in assay [2], in assay [3], in assay [4], in assay [5], in assay [6] and in assay [20] was “inactive” each time. Further, the compound was classed as inactive in assay [7], in assay [8], in [9], in [10], in [12] and in assay [13]. Also, the compound was classed as inactive in [14], in [16], in assay [17] and in assay [18].
